# An excerpt weighted towards active compounds, which were near 7.4% of everything screened.
# ELG1 genotoxic: qHTS screen for small molecules that induce genotoxicity in human embryonic kidney (HEK293T) cells expressing luciferase-tagged ELG1. HEK293T ELG1-luciferase reporter, luminescence, 16 h. Potency, µM (highest dose often 46 µM), usual class: activators. 1.3% of 330,000 active. AID 504466, 2011; note: nearly all actives have a fitted effect of over 60% in size
#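 Step 1: seed 2,000 HEK293T ELG1-luciferase cells per well. Step 2: add compound or DMSO, incubate 16 hr at 37 °C. Step 3: ONE-Glo, 30 min at room temperature, read luminescence.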
# Rab9 promoter act: qHTS Assay for Rab9 Promoter Activators. AID 485297, 2010. Huh7 Rab9 promoter-luciferase reporter, luminescence, 24 h. 2.8% of 320,000 active. Potency, µM (doses to about 9.22 µM), actives largely listed as activators; note: nearly all actives have a fitted effect of over 60% in size
#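 Luciferase signal after 10 min detection reagent at ambient indicates Rab9 promoter upregulation; stably transfected Huh7 cells were treated 24 h with compound in DMSO at 37 °C, 5% CO2.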
# FLuc counter: qHTS profiling assay for firefly luciferase inhibitor/activator using purifed enzyme and Km concentrations of substrates (counterscreen for miR-21 project). Luciferin 4-monooxygenase (Photinus pyralis), P08659. purified FLuc, Km substrates, luminescence inhibition. Potency, µM (titrated, usually from 57.5 µM), usual class: inhibitors. 6.9% of 360,000 active; note: nearly all actives have a fitted effect of over 55% in size
# Target sequence (P08659 whole entry, looked up): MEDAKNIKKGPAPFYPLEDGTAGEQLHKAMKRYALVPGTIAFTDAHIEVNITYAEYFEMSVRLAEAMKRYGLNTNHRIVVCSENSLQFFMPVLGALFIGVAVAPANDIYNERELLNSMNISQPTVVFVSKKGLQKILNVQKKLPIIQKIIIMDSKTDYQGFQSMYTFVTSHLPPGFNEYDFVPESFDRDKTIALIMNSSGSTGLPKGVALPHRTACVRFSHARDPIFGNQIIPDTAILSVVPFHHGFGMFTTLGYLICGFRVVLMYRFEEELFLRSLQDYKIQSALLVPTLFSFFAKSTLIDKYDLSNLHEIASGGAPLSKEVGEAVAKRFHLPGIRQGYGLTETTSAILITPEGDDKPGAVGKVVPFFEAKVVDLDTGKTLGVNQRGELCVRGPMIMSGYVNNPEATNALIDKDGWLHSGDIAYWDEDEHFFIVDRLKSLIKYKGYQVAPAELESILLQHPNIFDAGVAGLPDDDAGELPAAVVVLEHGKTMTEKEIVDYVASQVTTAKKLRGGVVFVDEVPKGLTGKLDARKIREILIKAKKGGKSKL
#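 Biochemical qHTS of compounds, final roughly 60 µM downward over six points, against 10 nM purified firefly luciferase using Km concentrations of substrates (10 uM D-luciferin, 10 uM ATP) in Tris acetate pH 7.5 buffer; luminescence output.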
# NPC1 prom act: qHTS Assay for NPC1 Promoter Activators. Huh7 NPC1 promoter luciferase reporter, 24 h. Potency, µM (doses to about 9.22 µM), usual class: activators. 2.4% of 320,000 active; note: nearly all actives have a fitted effect of over 60% in size
#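 Stable NPC1-promoter luciferase Huh7 line; cpd (DMSO) 24 h, 37 °C, 5% CO2; Amplite luciferase reagent 10 min RT; luminescence readout. qHTS format.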
# SMN2 splice up: qHTS Assay for Enhancers of SMN2 Splice Variant Expression | HEK293 SMN2-luciferase splicing reporter, luminescence, 30-36 h | Potency, µM (doses to about 46.1 µM), actives largely listed as activators | 2.8% of 210,000 active | AID 1458, 2008; note: nearly all actives have a fitted effect of over 55% in size
#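 qHTS luciferase splicing reporter: luminescence rises when SMN2 exon 7 is included in transfected HEK293 cells. Compound exposure lasted 30-36 h at 37C, with 4.5 mM final sodium butyrate as control, followed by a ONE-Glo read.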
# p53 reactivation: qHTS assay for re-activators of p53 using a Luc reporter. H1299 p53-A138V BP100-luciferase reporter, luminescence, 24 h. Potency, µM (highest dose often 92.2 µM), actives largely listed as activators. 0.063% of 320,000 active. AID 504706, 2011; note: nearly all actives have a fitted effect of over 45% in size
#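 H1299 (p53-null), stable ts p53-A138V + BP100-Luc; 1000 cells/well, Opti-MEM/10% FBS; cpd 4 pt, 1:5; 24 h, 37 deg C, 5% CO2; detection reagent 10 min RT; luminescence.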
# Hits are given with their value; . = inactive; ? = inconclusive; / = no result given; [ ] = dose if it differs, or a comment. Calls come from the whole dose curve; as a rule, active = well fitted curve in the direction sought with a large enough effect; inconclusive = small, poorly fitted or top-dose-only effect, or another doubt; inactive = no such curve, though single readings can be large; an effect the other way counts as inactive or inconclusive.
SMILES,ELG1 genotoxic,Rab9 promoter act,FLuc counter,NPC1 prom act,SMN2 splice up,p53 reactivation
Cn1cccc1C(=O)N1CCC2(CC1)CN(c1ccccn1)C2,/,/,/,/,.,/
C=CCNc1nc(C(=O)OCC(=O)c2ccc(Cl)cc2)cs1,.,.,.,.,/,.
CC(=O)c1c(C)[nH]c(C(=O)Nc2ccc(C)cc2Br)c1C,?,0.891µM,?,3.55µM,/,?
COc1ccc(NC(=O)c2ccccc2SC)cc1,?,.,?,.,.,.
O=C1C2C3C=CC(C4CC34)C2C(=O)N1c1ccc2c(c1)OCO2 (stereo not given),.,.,21.3µM,.,.,.
COC(=O)c1sc2nc(C)cc(C)c2c1N,.,.,?,.,/,.
O=C(Cn1cnc(S(=O)(=O)N2CCOCC2)c1)Nc1ccc(OC(F)(F)F)cc1,.,.,.,.,/,.
Cc1ccc(-c2cc(C(=O)Nc3cccnc3)c3ccccc3n2)o1,.,.,6µM,.,.,.
O=C(CSc1nnc(-c2csc3c2CCCC3)o1)Nc1ccccc1,0.58µM,0.56µM,.,?,1.8µM,?
Cc1sc2nc3c4ccccc4c(NCc4ccco4)nn3c(=O)c2c1C,7.08µM,2.82µM,7.57µM,?,10µM,?
CSCCC(=O)N1CCCC(N2CCN(c3cccc(C(F)(F)F)c3)CC2)C1 (stereo not given),.,.,.,.,/,?
CN(C(=O)c1ccncc1)c1nnc(-c2cccnc2)s1,?,.,.,.,/,.
CCOc1ccc2nc(SCC(=O)Nc3ccc4[nH]c(=O)[nH]c4c3)[nH]c2c1,.,.,13.5µM,.,/,.
Cc1cccc(-c2nc3c(cnn3-c3ccccc3)c(=O)n2-c2ccc(Cl)cc2)c1,/,/,.,/,.,/
Cc1c(NC(=S)NC(=O)c2sc3ccccc3c2Cl)cccc1C(=O)O,?,?,0.76µM,?,4µM,.
Cc1nc(NC(=O)c2ccccc2)sc1-c1csc(N)n1,.,.,9.5µM,?,.,?
O=C(N/N=C/c1ccsc1)c1ccc2ccccc2n1,.,?,21µM,.,.,.
C#CCSc1nncn1C(=O)/C=C/c1ccccc1,.,.,19µM,.,.,.
CC(=O)Nc1cccc(C(=O)/C=C/c2ccc(F)cc2)c1,?,.,19µM,.,.,.
CCOc1ccc(C(=O)N/N=C(\c2ccccc2)c2ccccn2)cc1,.,.,19µM,.,.,.
CC(=O)OC1CC2C(C)(C)C(O)CC[C@@]2(C)C2CC[C@@]3(C)C(c4ccoc4)OC(=O)C4O[C@@]43[C@]12C (stereo not given in full),/,/,/,/,.,/
Cc1ccc(OCCN2CCN(C)CC2)c([N+](=O)[O-])c1,.,.,.,.,.,.
O=C(CCc1ccccc1)Nc1ccccc1F,?,2.82µM,12µM,?,15.8µM,?
CC(=Nc1ccc(O)cc1)c1sc2ccccc2c1O,4.6µM,1.1µM,2.4µM,1.8µM,10µM,?
CCc1c(C(=O)NCCc2ccc(N3CCCCC3)cc2)[nH]c2ccc(Cl)cc12,/,.,/,.,/,/
SMILES,ELG1 genotoxic,Rab9 promoter act,FLuc counter,NPC1 prom act,SMN2 splice up,p53 reactivation
Cc1cc(C(=O)COC(=O)c2nccnc2N)c(C)n1C,6.51µM,0.501µM,9.53µM,3.16µM,11.2µM,.
CCN(CC)S(=O)(=O)c1ccc(-c2nnc(SCC(=O)Nc3nc(C)cs3)o2)cc1,.,.,.,.,.,.
CC(=O)Nc1ccc2c(c1)ncn2-c1ccc(C)cc1,9.2µM,1.8µM,5.4µM,1.1µM,8.9µM,.
CSc1ccc(/C=N/NC(=O)c2cccc(O)c2)cc1,?,3.5µM,4.3µM,?,?,.
N#Cc1ccc(CN2CCC3(CC2)CCN(C(=O)c2cccc(F)c2)CC3)cc1,/,/,/,/,.,/
CS(=O)(=O)c1ccccc1C(=O)Nc1ccc(-c2nc3ccccc3o2)cc1,.,?,24µM,?,/,.
COc1ccccc1Nc1nc(C)cs1,.,.,27µM,.,?,?
CCOc1ccccc1NC(=O)c1ccc2c(c1)CCCN2S(C)(=O)=O,/,/,.,/,.,/
O=C(CSc1nnc(SCc2cccc3ccccc23)s1)N/N=C/c1c[nH]c2ccccc12,.,.,?,.,.,?
COc1cccc2cc(C(=O)Nc3ccc(C)cc3)c(=O)oc12,/,/,0.38µM,/,.,/
CCOC(=O)C1=NNC(C(=O)c2ccccc2)C1c1ccc(Cl)cc1 (stereo not given),.,.,27µM,.,/,.
O=C(Nc1cccnc1)c1ccc(-c2ccc(Cl)cc2)o1,.,?,6.01µM,?,.,.
CC(Oc1ccc(Cl)cc1Cl)C(=O)Nc1cccc(O)c1 (stereo not given),.,.,16.9µM,.,.,.
COc1ccccc1C(=O)N/C(=C\c1cn(S(=O)(=O)N(C)C)c2ccccc12)C(=O)NCCN1CCOCC1,.[9.26 µM],.,.,.,/,.
